In PubChem BioAssay (Tox21):
Results filed as inconclusive are left out. The source made the active and inactive calls. Calls follow the shape of the dose curve; as a rule, active = well fitted curve in the direction sought with a large enough effect in the repeat runs; inconclusive = weak or mixed curves; inactive = no such curve, though single readings can be large; an effect the other way counts as inactive or inconclusive.

Key:
[1] = A CellTox Green Cytotoxicity Assay to monitor cytotoxicity in HEK293 cells - 40 hour (AID 1224871); also: nearly all actives have a fitted effect of over 45% in size; also: potency is read from the fitted curve at half-maximal effect
Method in brief: (§1)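 Each value comes from one timepoint of a single continuous run in which HEK293 cells with CellTox Green were exposed to compound for up to 40 h at 37 C, dye fluorescence rising with cell death.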

[2] = qHTS RealTime-Glo MT Cell Viability Assay in HEK293 cells - 16 hour (AID 1224872); also: potency is read from the fitted curve at half-maximal effect; nearly all actives have a fitted effect of over 50% in size
Method in brief: (§2)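 HEK293 cells seeded with NanoLuc/prosubstrate reagent, rested 5 h at 37 C, then dosed and kept at 37 C up to 40 h. Nonlytic real-time luminescence from viable cells read at 0, 8, 16, 24, 32 and 40 h.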

[3] = qHTS RealTime-Glo MT Cell Viability Assay in HepG2 cells - 8 hour (AID 1224873); also: % is scaled to controls: 0 for no effect and ±100 for the full control effect; nearly all actives have a fitted effect of over 55% in size
Method in brief: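 HepG2 cells mixed with RealTime-Glo MT reagents (NanoLuc plus cell-permeant prosubstrate) were seeded at 600 cells/well, incubated 5 h at 37 C/5% CO2, then pinned with compounds in DMSO; nonlytic luminescence tracked viability during 40 h treatment.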

[4] = qHTS RealTime-Glo MT Cell Viability Assay in HepG2 cells - 32 hour (AID 1224877); also: % is scaled to controls: 0 for no effect and ±100 for the full control effect; nearly all actives have a fitted effect of over 55% in size
Method in brief: (§3)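 HepG2 cells (600/well) were dispensed with RealTime-Glo reagents, incubated 5 h at 37 °C, then treated with compounds in DMSO for up to 40 h. Nonlytic NanoLuc luminescence reflecting viable cells was read at each stated time point.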

[5] = A CellTox Green Cytotoxicity Assay to monitor cytotoxicity in HepG2 cells - 40 hour (AID 1224879); also: nearly all actives have a fitted effect of over 40% in size; also: potency is read from the fitted curve at half-maximal effect
Method in brief: (§4)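 Continuous culture of HepG2 cells with a membrane-impermeant DNA dye; rising fluorescence marks dead cells. Compound exposure lasted up to 40 h at 37 C, with reads every 8 h from 0 h.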

[6] = qHTS RealTime-Glo MT Cell Viability Assay in HEK293 cells - 0 hour (AID 1224880); also: top concentration of the series differs between compounds; % is scaled to controls: 0 for no effect and ±100 for the full control effect; nearly all actives have a fitted effect of over 45% in size
Method in brief: (§5)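 qHTS format; HEK293 cells with NanoLuc/prosubstrate reagent, 37 C/5% CO2 for 5 h pre-dosing; compounds 23 nL in DMSO; luminescence at each time point reflects viable cells.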

[7] = A CellTox Green Cytotoxicity Assay to monitor cytotoxicity in HEK293 cells - 32 hour (AID 1224881); also: nearly all actives have a fitted effect of over 40% in size; also: potency is read from the fitted curve at half-maximal effect
Method in brief: as §1

[8] = A CellTox Green Cytotoxicity Assay to monitor cytotoxicity in HepG2 cells - 0 hour (AID 1224882); also: % is scaled to controls: 0 for no effect and ±100 for the full control effect; nearly all actives have a fitted effect of over 35% in size
Method in brief: as §4

[9] = A CellTox Green Cytotoxicity Assay to monitor cytotoxicity in HepG2 cells - 32 hour (AID 1224883); also: nearly all actives have a fitted effect of over 50% in size; also: potency is read from the fitted curve at half-maximal effect
Method in brief: as §4

[10] = A CellTox Green Cytotoxicity Assay to monitor cytotoxicity in HEK293 cells - 8 hour (AID 1224884); also: % is scaled to controls: 0 for no effect and ±100 for the full control effect; nearly all actives have a fitted effect of over 35% in size
Method in brief: as §1

[11] = qHTS RealTime-Glo MT Cell Viability Assay in HEK293 cells - 24 hour (AID 1224886); also: nearly all actives have a fitted effect of over 50% in size; also: potency is read from the fitted curve at half-maximal effect
Method in brief: as §2

[12] = A CellTox Green Cytotoxicity Assay to monitor cytotoxicity in HEK293 cells - 16 hour (AID 1224888); also: % is scaled to controls: 0 for no effect and ±100 for the full control effect; nearly all actives have a fitted effect of over 35% in size
Method in brief: as §1

[13] = qHTS RealTime-Glo MT Cell Viability Assay in HepG2 cells - 0 hour (AID 1224889); also: nearly all actives have a fitted effect of over 50% in size; also: potency is read from the fitted curve at half-maximal effect
Method in brief: as §3

[14] = A CellTox Green Cytotoxicity Assay to monitor cytotoxicity in HepG2 cells - 8 hour (AID 1224890); also: % is scaled to controls: 0 for no effect and ±100 for the full control effect; nearly all actives have a fitted effect of over 45% in size
Method in brief: as §4

[15] = qHTS RealTime-Glo MT Cell Viability Assay in HEK293 cells - 40 hour (AID 1224874); details: RealTime-Glo luminescence; max response: active compounds read low; also: nearly all actives have a fitted effect of over 50% in size; also: potency is read from the fitted curve at half-maximal effect; as to max response: % is scaled to controls: 0 for no effect and ±100 for the full control effect
Method in brief: as §5

[16] = A CellTox Green Cytotoxicity Assay to monitor cytotoxicity in HepG2 cells - 24 hour (AID 1224878); also: nearly all actives have a fitted effect of over 45% in size; also: potency is read from the fitted curve at half-maximal effect; as to Cytotoxicity: % is scaled to controls: 0 for no effect and ±100 for the full control effect
Method in brief: as §4

[17] = qHTS RealTime-Glo MT Cell Viability Assay in HEK293 cells - 8 hour (AID 1224887); also: nearly all actives have a fitted effect of over 50% in size; also: potency is read from the fitted curve at half-maximal effect
Method in brief: as §5

[18] = A CellTox Green Cytotoxicity Assay to monitor cytotoxicity in HEK293 cells - 24 hour (AID 1224875)
Method in brief: as §1

[19] = A CellTox Green Cytotoxicity Assay to monitor cytotoxicity in HepG2 cells - 16 hour (AID 1224876)
Method in brief: as §4

[20] = qHTS RealTime-Glo MT Cell Viability Assay in HepG2 cells - 16 hour (AID 1224885)
Method in brief: as §3

Clc1ccc(C2(Cn3cncn3)CC(Br)CO2)c(Cl)c1 (stereo not drawn)
inactive: Potency [1] | Potency [3] | Potency [4] | Potency [6] | Potency [7] | Potency [8] | Potency [10] | Potency [12] | Potency [13] | Potency [14]
active: Potency [2] 24.4 µM | Potency [5] 38.7 µM | Potency [9] 34.5 µM | Potency [11] 27.4 µM

CCCCC(O)(Cn1cncn1)c1ccc(Cl)cc1Cl (stereo not drawn)
active: Potency [1] 54.9 µM | Potency [2] 43.6 µM | Potency [15] 43.6 µM | Potency [16] 43.6 µM | Potency [5] 48.9 µM | Potency [7] 54.9 µM | Potency [9] 48.9 µM | Potency [11] 43.6 µM | Potency [17] 43.6 µM | Potency [13] 24.5 µM
inactive: Potency [6]

O=C(CBr)OCc1ccccc1
inactive: Potency [1] | Potency [3] | Potency [18] | Potency [19] | Potency [4] | Potency [16] | Potency [5] | Potency [6] | Potency [7] | Potency [8] | Potency [9] | Potency [20] | Potency [17] | Potency [12] | Potency [13] | Potency [14]

CCCN(CCCl)c1c([N+](=O)[O-])cc(C(F)(F)F)cc1[N+](=O)[O-]
active: Potency [17] 38.9 µM
inactive: Potency [1] | Potency [3] | max response [15] 1.89% | Potency [18] | Potency [4] | Potency [16] | Potency [5] | Potency [6] | Potency [7] | Potency [8] | Potency [9] | Potency [20] | Potency [11] | Potency [12] | Potency [13] | Potency [14]
